From the supplement of paper PMC10849652
Of roughly 7,900 targets only a part is listed; those with a hit were picked by preference. About 0.6% of all pairs of compound and target were hits. Unmarked numbers belong to inactive results.

Assays:
Test in all cases: log2 fold change, soluble protein after heating vs DMSO (PISA); higher = thermal stabilisation; K562 cells, 10 uM, 30 min; active = over 0.2 and 3.5 SD of the protein, either way, in both replicates (recomputed)
[1] = compound: CS(=O)(=O)c1ccc(-c2cnc(N)c(C(=O)Nc3ccccc3)n2)cc1
In short: (§1)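 K562 cells at 2×10^6 cells/mL were exposed to 10 μM compound for 30 min, then aliquots were heated for 3 min across 48°C-58°C, pooled, and extracted in PBS containing 0.5% NP-40 at 4°C. The supernatant after 21,000xg for 90 min was taken as soluble protein and measured by TMTpro 16plex LC-MS/MS with channel sums equalised. Thermal stability is reported relative to control samples, with values from duplicates. Fold changes are given on a log2 scale.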

[2] = compound: C[C@@H]1COCCN1C2=NC(=NC(=C2)C3(CC3)S(=O)(=O)C)C4=C5C=CNC5=CC=C4
In short: as §1

[3] = compound: C[C@H](C1=CC=C(C=C1)C(=O)NC2=C3C=CNC3=NC=C2)N
In short: as §1

duvelisib = compound: C[C@H](Nc1ncnc2nc[nH]c12)c1cc2cccc(Cl)c2c(=O)n1-c1ccccc1 [duvelisib]
In short: as §1

gandotinib = compound: Cc1cc(Nc2cc(CN3CCOCC3)c3nc(C)c(Cc4ccc(Cl)cc4F)n3n2)n[nH]1 [gandotinib]
In short: as §1

tozasertib = compound: Cc1cc(Nc2cc(N3CCN(C)CC3)nc(Sc3ccc(NC(=O)C4CC4)cc3)n2)n[nH]1 [tozasertib]
In short: as §1

[4] = compound: Cc1cc(SCc2sc(-c3ccc(C(F)(F)F)cc3)nc2C)ccc1OCC(=O)O
In short: as §1

bafetinib = compound: Cc1ccc(NC(=O)c2ccc(CN3CC[C@H](N(C)C)C3)c(C(F)(F)F)c2)cc1Nc1nccc(-c2cncnc2)n1 [bafetinib]
In short: as §1

[5] = compound: Cc1cccc(CC(=O)N2CCc3c2ccc(-c2cn(C)c4ncnc(N)c24)c3F)n1
In short: as §1

nilotinib = compound: Cc1cn(-c2cc(NC(=O)c3ccc(C)c(Nc4nccc(-c5cccnc5)n4)c3)cc(C(F)(F)F)c2)cn1 [nilotinib]
In short: as §1

[6] = compound: Cc1nc(Nc2n[nH]c3c2CN(C(=O)N[C@H](CN(C)C)c2ccccc2)C3(C)C)c2sccc2n1
In short: as §1

dasatinib = compound: Cc1nc(Nc2ncc(C(=O)Nc3c(C)cccc3Cl)s2)cc(N2CCN(CCO)CC2)n1 [dasatinib]
In short: as §1

[7] = compound: Cc1ncc(-c2ccnc(Nc3ccc(S(C)(=O)=O)cc3)n2)n1C(C)C
In short: as §1

[8] = compound: Cn1cc(-c2ccc3c(c2)CCN3C(=O)Cc2cccc(C(F)(F)F)c2)c2c(N)ncnc21
In short: as §1

tipifarnib = compound: Cn1cncc1[C@@](N)(c1ccc(Cl)cc1)c1ccc2c(c1)c(-c1cccc(Cl)c1)cc(=O)n2C [tipifarnib]
In short: as §1

mubritinib = compound: FC(F)(F)c1ccc(/C=C/c2nc(COc3ccc(CCCCn4ccnn4)cc3)co2)cc1 [mubritinib]
In short: as §1

crizotinib = compound: C[C@@H](Oc1cc(-c2cnn(C3CCNCC3)c2)cnc1N)c1c(Cl)ccc(F)c1Cl [crizotinib]
In short: as §1

doramapimod = compound: Cc1ccc(-n2nc(C(C)(C)C)cc2NC(=O)Nc2ccc(OCCN3CCOCC3)c3ccccc23)cc1 [doramapimod]
In short: as §1

ispinesib = compound: Cc1ccc(C(=O)N(CCCN)[C@@H](c2nc3cc(Cl)ccc3c(=O)n2Cc2ccccc2)C(C)C)cc1 [ispinesib]
In short: as §1

[9] = compound: Cn1cc(-c2ccc3nnc(C(F)(F)c4ccc5ncccc5c4)n3n2)cn1
In short: as §1

Chain of UniProt Q16881 (Q16881 whole entry, looked up): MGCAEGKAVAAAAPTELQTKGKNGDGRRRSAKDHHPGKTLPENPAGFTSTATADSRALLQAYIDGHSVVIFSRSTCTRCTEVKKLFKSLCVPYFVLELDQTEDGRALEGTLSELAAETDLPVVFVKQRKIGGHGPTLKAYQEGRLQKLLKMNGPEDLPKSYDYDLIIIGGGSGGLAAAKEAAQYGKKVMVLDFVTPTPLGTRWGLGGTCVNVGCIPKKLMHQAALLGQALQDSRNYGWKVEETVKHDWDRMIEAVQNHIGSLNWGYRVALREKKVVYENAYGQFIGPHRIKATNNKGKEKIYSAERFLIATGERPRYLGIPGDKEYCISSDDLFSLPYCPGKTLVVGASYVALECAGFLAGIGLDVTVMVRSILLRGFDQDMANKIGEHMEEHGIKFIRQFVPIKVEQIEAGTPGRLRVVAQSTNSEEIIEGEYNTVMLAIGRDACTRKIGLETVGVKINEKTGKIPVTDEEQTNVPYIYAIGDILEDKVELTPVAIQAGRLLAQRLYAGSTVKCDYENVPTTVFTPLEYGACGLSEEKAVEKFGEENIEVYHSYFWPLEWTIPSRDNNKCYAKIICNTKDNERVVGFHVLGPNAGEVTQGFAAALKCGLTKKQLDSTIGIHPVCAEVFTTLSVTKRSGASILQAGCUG
Chain of UniProt Q9BQB6 (Q9BQB6 whole entry, looked up): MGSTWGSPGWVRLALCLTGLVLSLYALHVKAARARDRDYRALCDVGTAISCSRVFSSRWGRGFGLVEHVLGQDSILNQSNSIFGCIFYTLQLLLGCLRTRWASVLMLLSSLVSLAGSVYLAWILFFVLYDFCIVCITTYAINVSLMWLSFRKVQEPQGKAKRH
Chain of UniProt Q502W6 (Q502W6 whole entry, looked up): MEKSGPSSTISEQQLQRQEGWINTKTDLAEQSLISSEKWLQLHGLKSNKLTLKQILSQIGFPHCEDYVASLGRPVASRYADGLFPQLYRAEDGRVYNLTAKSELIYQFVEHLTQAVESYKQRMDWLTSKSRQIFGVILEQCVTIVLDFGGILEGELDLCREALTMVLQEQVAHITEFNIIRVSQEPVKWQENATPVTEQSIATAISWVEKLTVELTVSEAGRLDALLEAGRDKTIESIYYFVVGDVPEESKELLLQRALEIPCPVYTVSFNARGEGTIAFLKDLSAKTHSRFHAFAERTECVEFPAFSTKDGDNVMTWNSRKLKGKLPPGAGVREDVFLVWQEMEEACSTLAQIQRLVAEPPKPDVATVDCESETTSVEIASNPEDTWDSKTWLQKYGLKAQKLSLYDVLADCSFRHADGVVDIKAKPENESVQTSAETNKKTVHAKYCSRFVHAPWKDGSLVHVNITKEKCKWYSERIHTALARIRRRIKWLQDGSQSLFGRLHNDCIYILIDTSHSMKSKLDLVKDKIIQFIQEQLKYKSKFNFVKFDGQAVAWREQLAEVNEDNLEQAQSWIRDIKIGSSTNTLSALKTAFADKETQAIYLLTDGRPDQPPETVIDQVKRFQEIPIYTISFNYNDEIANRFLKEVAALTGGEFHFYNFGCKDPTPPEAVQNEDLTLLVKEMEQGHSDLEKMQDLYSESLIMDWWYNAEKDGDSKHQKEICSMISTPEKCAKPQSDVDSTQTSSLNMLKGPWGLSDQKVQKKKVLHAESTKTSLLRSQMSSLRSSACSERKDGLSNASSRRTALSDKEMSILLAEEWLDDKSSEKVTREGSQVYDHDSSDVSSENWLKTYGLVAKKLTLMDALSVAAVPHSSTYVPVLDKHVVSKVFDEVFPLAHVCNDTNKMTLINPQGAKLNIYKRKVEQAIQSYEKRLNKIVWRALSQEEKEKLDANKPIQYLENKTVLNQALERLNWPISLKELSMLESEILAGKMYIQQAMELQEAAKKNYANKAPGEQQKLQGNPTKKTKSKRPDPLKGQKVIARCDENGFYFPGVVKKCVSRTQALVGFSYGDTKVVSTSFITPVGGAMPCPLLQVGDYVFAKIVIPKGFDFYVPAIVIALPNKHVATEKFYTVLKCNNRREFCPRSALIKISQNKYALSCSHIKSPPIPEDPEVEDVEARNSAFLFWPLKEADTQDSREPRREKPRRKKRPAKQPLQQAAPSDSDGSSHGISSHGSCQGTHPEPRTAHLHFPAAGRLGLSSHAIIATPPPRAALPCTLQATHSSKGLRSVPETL
Chain of UniProt Q86UV5 (Q86UV5 whole entry, looked up): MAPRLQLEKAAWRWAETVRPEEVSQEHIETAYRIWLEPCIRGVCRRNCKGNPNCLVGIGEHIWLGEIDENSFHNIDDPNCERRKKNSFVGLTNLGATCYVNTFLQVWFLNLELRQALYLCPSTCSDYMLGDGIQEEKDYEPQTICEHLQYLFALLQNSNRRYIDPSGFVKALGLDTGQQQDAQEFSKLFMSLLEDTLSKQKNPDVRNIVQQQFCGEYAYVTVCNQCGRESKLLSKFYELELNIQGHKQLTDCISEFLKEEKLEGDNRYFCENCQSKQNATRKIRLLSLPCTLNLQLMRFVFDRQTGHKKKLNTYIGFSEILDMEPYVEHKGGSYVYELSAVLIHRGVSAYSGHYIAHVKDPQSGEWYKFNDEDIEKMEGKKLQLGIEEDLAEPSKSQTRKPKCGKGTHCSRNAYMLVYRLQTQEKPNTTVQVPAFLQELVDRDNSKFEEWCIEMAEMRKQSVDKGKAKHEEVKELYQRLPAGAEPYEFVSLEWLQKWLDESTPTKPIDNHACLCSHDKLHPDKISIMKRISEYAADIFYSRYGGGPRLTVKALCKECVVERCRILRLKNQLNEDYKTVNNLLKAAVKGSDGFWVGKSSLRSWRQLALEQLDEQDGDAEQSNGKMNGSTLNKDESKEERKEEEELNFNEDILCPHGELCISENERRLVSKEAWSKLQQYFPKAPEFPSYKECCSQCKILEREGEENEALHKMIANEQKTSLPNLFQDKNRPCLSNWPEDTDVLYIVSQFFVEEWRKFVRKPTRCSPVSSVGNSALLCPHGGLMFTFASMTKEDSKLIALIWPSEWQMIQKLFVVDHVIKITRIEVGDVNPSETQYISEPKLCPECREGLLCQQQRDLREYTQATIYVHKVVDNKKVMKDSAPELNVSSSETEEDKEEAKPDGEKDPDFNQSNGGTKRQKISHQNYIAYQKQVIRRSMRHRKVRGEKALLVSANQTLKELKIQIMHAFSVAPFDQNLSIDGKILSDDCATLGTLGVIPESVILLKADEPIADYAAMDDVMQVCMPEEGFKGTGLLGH
Chain of UniProt Q9HCS7 (Q9HCS7 whole entry, looked up): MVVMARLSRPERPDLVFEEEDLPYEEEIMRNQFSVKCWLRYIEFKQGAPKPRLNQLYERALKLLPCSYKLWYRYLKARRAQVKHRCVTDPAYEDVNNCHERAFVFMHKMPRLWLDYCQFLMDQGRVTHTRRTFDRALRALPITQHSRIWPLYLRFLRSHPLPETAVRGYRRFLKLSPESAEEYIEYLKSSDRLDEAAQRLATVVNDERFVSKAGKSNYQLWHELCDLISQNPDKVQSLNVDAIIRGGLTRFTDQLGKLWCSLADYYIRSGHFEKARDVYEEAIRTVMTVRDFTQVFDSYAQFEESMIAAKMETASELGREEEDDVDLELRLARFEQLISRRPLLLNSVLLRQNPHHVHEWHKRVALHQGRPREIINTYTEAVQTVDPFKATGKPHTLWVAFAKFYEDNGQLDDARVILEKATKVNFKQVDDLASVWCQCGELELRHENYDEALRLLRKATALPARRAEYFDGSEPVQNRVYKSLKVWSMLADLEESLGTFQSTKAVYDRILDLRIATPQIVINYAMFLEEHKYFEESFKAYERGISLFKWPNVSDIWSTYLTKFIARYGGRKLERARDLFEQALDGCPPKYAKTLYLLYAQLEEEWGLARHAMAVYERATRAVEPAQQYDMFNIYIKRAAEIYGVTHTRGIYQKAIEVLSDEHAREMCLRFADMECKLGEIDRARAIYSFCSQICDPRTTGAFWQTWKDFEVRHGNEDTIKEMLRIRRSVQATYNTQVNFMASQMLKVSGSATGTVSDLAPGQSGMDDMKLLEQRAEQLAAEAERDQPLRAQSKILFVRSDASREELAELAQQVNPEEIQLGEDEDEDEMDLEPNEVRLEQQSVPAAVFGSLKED
Chain of UniProt O00124 (O00124 whole entry, looked up): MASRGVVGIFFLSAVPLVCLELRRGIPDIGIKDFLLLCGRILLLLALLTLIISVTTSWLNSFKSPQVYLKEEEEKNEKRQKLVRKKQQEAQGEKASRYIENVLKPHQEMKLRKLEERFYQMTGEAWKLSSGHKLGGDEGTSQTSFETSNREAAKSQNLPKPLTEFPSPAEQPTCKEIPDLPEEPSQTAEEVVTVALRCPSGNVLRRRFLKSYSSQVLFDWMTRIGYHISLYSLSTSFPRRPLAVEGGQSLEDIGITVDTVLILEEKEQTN
Chain of UniProt Q86XT9 (Q86XT9 whole entry, looked up): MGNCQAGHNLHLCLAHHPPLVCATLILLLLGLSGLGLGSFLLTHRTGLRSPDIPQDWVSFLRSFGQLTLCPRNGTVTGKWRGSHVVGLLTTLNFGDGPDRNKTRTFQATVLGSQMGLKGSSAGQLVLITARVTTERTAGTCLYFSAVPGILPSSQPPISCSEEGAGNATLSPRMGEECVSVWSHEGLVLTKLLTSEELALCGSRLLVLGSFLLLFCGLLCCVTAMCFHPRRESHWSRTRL
Chain of UniProt Q96DX7 (Q96DX7 whole entry, looked up): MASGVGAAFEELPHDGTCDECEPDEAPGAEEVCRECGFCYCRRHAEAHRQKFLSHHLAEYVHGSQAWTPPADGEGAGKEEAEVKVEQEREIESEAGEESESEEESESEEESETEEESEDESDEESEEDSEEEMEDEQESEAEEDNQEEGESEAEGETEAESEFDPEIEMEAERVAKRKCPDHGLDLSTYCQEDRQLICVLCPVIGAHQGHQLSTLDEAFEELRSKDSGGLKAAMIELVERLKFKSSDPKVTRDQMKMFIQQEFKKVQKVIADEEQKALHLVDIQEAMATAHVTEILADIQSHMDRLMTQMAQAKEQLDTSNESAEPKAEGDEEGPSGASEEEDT
Chain of UniProt P51668 (P51668 whole entry, looked up): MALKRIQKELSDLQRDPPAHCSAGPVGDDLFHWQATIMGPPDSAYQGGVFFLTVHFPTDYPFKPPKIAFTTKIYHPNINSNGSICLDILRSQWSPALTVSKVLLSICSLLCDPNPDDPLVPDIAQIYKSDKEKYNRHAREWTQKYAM

Target | log2 fold change [1] | log2 fold change [2] | log2 fold change [3] | log2 fold change (duvelisib) | log2 fold change (gandotinib) | log2 fold change (tozasertib) | log2 fold change [4] | log2 fold change (bafetinib) | log2 fold change [5] | log2 fold change (nilotinib) | log2 fold change [6] | log2 fold change (dasatinib) | log2 fold change [7] | log2 fold change [8] | log2 fold change (tipifarnib) | log2 fold change (mubritinib) | log2 fold change (crizotinib) | log2 fold change (doramapimod) | log2 fold change (ispinesib) | log2 fold change [9]
XIAP (UniProt P98170) | 0.125 | 0.092 | -0.09 | 0.068 | 0.061 | -0.01 | -0.036 | -0.111 | -0.046 | 0.366 | 0.061 | -0.027 | -0.288 | 0.029 | -0.078 | 0.095 |  |  |  | 
UBE2J2 isoform 3 (UniProt Q8N2K1) | 0.252 | -0.076 | -0.365 | 0.101 | 0.028 | -0.094 | -0.01 | 0.037 | -0.12 |  |  | -0.154 |  | 0.013 | 0.041 |  |  |  |  | 
VWA3B isoform 6 (UniProt Q502W6) |  | 0.074 | 0.045 | 0.337 | -0.08 | 0.028 | 0.172 | 0.074 | 0.024 | -0.128 | 0.075 | 0.148 | -0.129 | 0.045 | 0.047 | 0.014 | -0.012 | 0.079 | -0.266 | 0.003
VDAC1 (UniProt C9JI87) | 0.017 | -0.195 | 0.275 | 0.09 |  |  | -0.281 | -0.152 |  | -0.009 | -0.048 | 0.277 | -0.106 | -0.16 | 0.242 | 0.133 |  |  | -0.743 (active) | 0.22
WARS1 (UniProt G3V227) |  | -0.024 | 0.147 | -0.011 |  | -0.016 | -0.015 | 0 |  |  |  | -0.164 |  | -0.42 |  |  |  |  |  | 
TUBA4A (UniProt C9JJQ8) | 0.009 |  | -0.159 | 0.19 |  | 0.001 | 0.108 | 0.116 |  |  |  | -0.082 |  | 0.012 | 0.047 |  | -0.019 | -0.046 |  | 
UNC119B (UniProt A6NIH7) | 0.026 |  | 0.039 | 0.178 | 0.034 | -0.019 | -0.064 | 0.424 | -0.006 | 0.16 | -0.077 | 0.069 | 0.173 | 0.428 | -0.143 | 0.14 | -0.08 | 0.263 | 0.527 (active) | -0.089
TRIM44 (UniProt Q96DX7) | 0.013 |  | -0.059 | 0.063 | 0.045 | 0.022 | 0.024 | -0.033 | -0.01 | -0.024 | -0.023 | -0.029 | 0.026 | 0.002 | -0.041 | 0.065 | 0.083 | -0.004 | 0.03 | 0.051
TVP23C (UniProt Q96ET8) |  |  | 0.03 | -0.065 | -0.016 | -0.028 | -0.092 |  | 0.033 |  |  | 0.056 |  | -0.116 | 0.041 | 0.04 |  |  |  | 
TTC26 |  |  |  |  |  | -0.11 |  | -0.04 |  |  |  |  |  |  |  |  |  |  | 0.105 | 0.04
U2AF1L5 (UniProt P0DN76) |  |  |  | -0.014 |  | -0.025 | 0.023 | 0.047 |  | 0.025 | -0.669 | -0.017 | -0.108 |  |  | 0.173 | -0.105 | -0.1 |  | 
TMEM219 (UniProt Q86XT9) | 0.049 | -0.036 | 0.114 | -0.163 | 0.034 | -0.055 | -0.241 | -0.211 | 0.027 | -0.243 | 0.216 | -0.11 | 0.032 | 0.092 | 0.063 |  |  |  |  | 
WARS1 (UniProt G3V277) | -0.009 |  |  |  | -0.218 | -0.206 |  | -0.008 | -0.116 | -0.065 | 0.039 |  | -0.034 |  |  | 0 | -0.001 | 0.029 |  | 
WARS1 (UniProt G3V339) |  | -0.123 |  |  |  |  |  |  |  |  |  |  |  |  |  |  |  |  |  | 
ULBP1 (UniProt Q9BZM6) | 0.188 | 0.192 | 0.156 | -0.024 |  | 0.044 | 0.014 |  |  |  |  | 0.083 |  | 0.068 | -0.097 | 0.004 |  |  | 0.011 | -0.11
TXNRD1 isoform 7 (UniProt Q16881) | 0.075 | -0.026 |  | -0.049 | 0.125 |  | -0.015 | -0.124 | 0.001 |  |  | -0.052 |  |  | -0.051 |  |  |  |  | 
UTP20 (UniProt O75691) |  | -0.379 |  |  |  | 0.021 |  |  |  |  |  |  |  |  | 0.089 |  |  |  |  | 
XAB2 (UniProt Q9HCS7) |  | -0.223 |  | -0.146 |  |  | 0.013 |  |  |  |  | -0.092 |  |  |  | -0.151 | -0.69 (active) | -0.035 | -0.223 | 0.125
VKORC1 (UniProt Q9BQB6) | 0.012 |  | -0.032 | 0.153 | -0.116 | -0.027 | 0.106 | -0.062 | 0.045 | -0.008 | 0.013 | -0.049 | -0.013 | 0.105 | 0 | 0.035 | 0.494 (active) | 0.033 | -0.108 | 0.081
WDR4 isoform 3 (UniProt P57081) | 0.074 | 0.125 |  |  | -0.247 |  |  | 0.125 | 0.057 |  |  |  |  |  |  |  |  |  |  | 
TXNL4B (UniProt Q9NX01) | 0.22 |  | 0.008 | 0.083 | -0.024 | 0.07 | 0.054 | -0.1 | 0.005 | 0.003 | -0.041 | -0.042 | 0.01 | 0.007 | 0.008 | 0.17 | 0.309 | 0.037 | -0.017 | 0.028
WARS1 (UniProt G3V3P2) | -0.07 |  |  |  |  |  |  | -0.076 |  |  |  |  |  |  |  |  |  |  |  | 
UBE2D1 (UniProt P51668) | 0.062 |  | -0.004 | 0.054 | 0.047 | -0.048 | 0.102 | -0.065 | -0.345 (active) | -0.002 | 0.046 | -0.083 | -0.074 | 0.036 | -0.089 | 0.085 |  |  | 0.056 | -0.075
WDR75 (UniProt Q8IWA0) |  | -0.03 | 0.185 | -0.082 |  | -0.2 | 0.112 | 0.019 |  | -0.214 | 0.041 | 0.085 | 0.109 | -0.252 | -0.021 | -0.329 | -0.07 | 0.145 | -0.219 | -0.045
UBXN8 (UniProt O00124) | 0.054 | -0.094 | 0.161 | 0.234 | 0.026 | -0.077 | -0.101 | -0.112 | -0.086 |  |  | -0.056 |  | 0.017 | 0.048 |  |  |  | -0.193 | -0.439
USP48 (UniProt Q86UV5) | 0.015 |  |  |  |  |  |  | 0.045 |  | -0.294 | -0.495 |  | -0.016 |  |  | 0.117 |  |  |  | 
